# About 5,100 (32%) of roughly 16,000 compounds were called active. Not shown: some 25% with an inconclusive outcome. Some of the results follow. Values without a mark were called inactive. The call rests on the fitted dose curve; in most records, active means well fitted curve in the direction sought with a large enough effect; inconclusive means small, poorly fitted or top-dose-only effect, or effect the other way; inactive means no such curve, though single readings can be large or run the other way.
# Biological target: Cytochrome P450 3A4 (Homo sapiens) (UniProt P08684)
# Sequence (P08684 whole entry, looked up): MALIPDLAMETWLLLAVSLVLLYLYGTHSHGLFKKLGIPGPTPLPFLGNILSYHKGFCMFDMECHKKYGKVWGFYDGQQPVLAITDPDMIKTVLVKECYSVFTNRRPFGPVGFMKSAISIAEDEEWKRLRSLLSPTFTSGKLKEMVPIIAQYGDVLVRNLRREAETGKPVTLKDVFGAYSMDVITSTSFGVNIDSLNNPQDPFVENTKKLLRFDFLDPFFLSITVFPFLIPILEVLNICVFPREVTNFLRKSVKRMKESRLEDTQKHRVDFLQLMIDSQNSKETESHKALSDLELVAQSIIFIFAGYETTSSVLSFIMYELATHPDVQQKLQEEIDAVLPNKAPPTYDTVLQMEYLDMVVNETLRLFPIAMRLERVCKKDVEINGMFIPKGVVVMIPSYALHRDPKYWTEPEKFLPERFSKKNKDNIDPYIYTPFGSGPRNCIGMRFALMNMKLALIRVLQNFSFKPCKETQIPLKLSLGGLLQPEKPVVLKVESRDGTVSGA
# Assay: Cytochrome panel assay with activity outcomes
# Details: recombinant CYP, pro-luciferin dealkylation, luminescence, p450-cyp3a4; series mostly up to 57.1 µM; activity, negative = inhibition: at the top concentration
# On the % scale 0 is the no-effect control and ±100 the full control effect.
SMILES,"activity, negative = inhibition",AC50
Cc1ccc(-n2ncc3c(=O)n(CC(=O)NCC4CCCO4)cnc32)cc1 (stereo unspecified),-21.5%,–
O=S(=O)(c1ccccc1)N1CCC2(CC1)CN(Cc1ccccc1)C2,11.6%,–
COc1cccc(Nc2ncc3nc(-c4ccccc4)c(=O)n(Cc4cccs4)c3n2)c1,-21.3%,–
CSc1nncc(-c2ccc(F)c(F)c2)n1,13.4%,–
O=[N+]([O-])c1cccnc1NCCNc1ncc(C(F)(F)F)cc1Cl,–,12.6 µM (active)
O=C(Cc1cccs1)N1CCC(c2nc3c(nnn3Cc3ccccc3Cl)c(=O)[nH]2)CC1,–,3.16 µM (active)
COc1cc(O)oc1C=Nc1ccc(C(F)(F)F)cc1,–,8.91 µM (active)
c1ccc2c3c([nH]c2c1)[C@@H]1[C@H]2CC[C@H]([C@H]4CCCN[C@H]42)N1CC3,-11.2% [at 25.6 µM],–
Nc1ccccc1SCc1csc(-c2ccc(Cl)cc2)n1,–,1 µM (active)
C/C(CCC(=O)OC[C@@H]1O[C@H](C#Cc2ccccc2)C=C[C@@H]1Oc1ccc(C)cc1)=N/O[C@@H](C)CN1CCCCc2nc(C)c(C)cc21,–,3.16 µM (active)
O=C(c1cnccn1)N1CCC[C@@]2(CCN(c3ccncc3)C2)C1,–,3.16 µM (active)
COc1ccccc1CNc1nc(-c2ccc(N(C)C)cc2)nc2ccccc12,–,3.16 µM (active)
Cc1ccc(S(=O)(=O)/C(C#N)=C/c2c(N3CC(C)OC(C)C3)nc3ccccn3c2=O)cc1 (stereo unspecified),–,1.41 µM (active)
CCn1c(CC(C)C)n[nH]c1=S,18.3%,–
c1nc(NCCN2CCOCC2)c2cc(-c3ccc4c(c3)OCO4)ccc2n1,–,5.01 µM (active)
COc1cc(CC(=O)O)c(C(C)=O)cc1OC,18.7%,–

SMILES,"activity, negative = inhibition",AC50
O=c1c(-c2ccc(F)cc2)nc2cnc(N3CCOCC3)nc2n1C1CC1,-8.23%,–
CCC(CC)C(=O)Nc1c2cnn(-c3ccccc3)c2nc(=O)n1-c1ccccc1,-11.9%,–
CC(C)[C@H](Sc1nc(N)nc2nc[nH]c12)C(=O)O,-2.83% [at 11.4 µM],–
Cc1ccc(N2CCN(CCC(=O)O)CC2)cc1,-4.63% [at 11.4 µM],–
COc1ccc2[nH]cc(CCNc3ncncc3-c3c(C)noc3C)c2c1,–,0.794 µM (active)
Nc1ccc(S(=O)(=O)NCc2nccs2)cc1,-10.4% [at 11.4 µM],–
COc1cccc(OCC(=O)NN=C2c3ccccc3-c3ccccc32)c1,–,6.31 µM (active)
COc1ccc(/C(O)=C2/C(=O)C(=O)N(CCN3CCOCC3)C2c2ccc(C)cc2)cc1 (stereo unspecified),-8.55%,–
CCOC(=O)C1=NOC(CNC(=O)C2=NOC(CNC(=O)c3c(-c4ccccc4Cl)noc3C)C2)C1 (stereo unspecified),–,12.6 µM (active)
COC(=O)c1cc(OC)c(OC)cc1NC(=S)N1CCCCC1,–,3.98 µM (active)
CCn1c2ccccc2c2cnc(N=CN(C)C)c(C#N)c21,–,7.94 µM (active)
Cc1ccccc1-c1cc(NCc2cccnc2)ncn1,–,10 µM (active)
NC(=O)C1CCN(C(=O)OCc2ccccc2)CC1,-2.06%,–
CCOc1ccc2nc(NC(=O)c3ccc(S(=O)(=O)N4CCOCC4)cc3)sc2c1,-15%,–
CCOc1ccccc1NC(=O)C1Cc2ccccc2CN1S(C)(=O)=O (stereo unspecified),-25.2% [at 11.4 µM],–

# — PubChem BioAssay AID1851 (National Center for Advancing Translational Sciences (NCATS), 2009)
